The panel holds about 83,000 compounds, 20% with a hit somewhere; the sample as a whole holds those more often.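 Cells were grown in 96-well plates and exposed to the test compound at a single concentration for 48 hours; results are reported as percent growth, with values below 10 considered active.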 Calls of active or inactive are those of the source.
Experiments:
Experiment in all cases: NCI-60 one-dose screen, 48 h (100 = growth as untreated, 0 = no growth, -100 = all killed)
Conditions in all cases: 10 µM unless noted
[1] = system: SK-MEL-2 melanoma
[2] = system: EKVX NSCLC
[3] = system: SN12C renal
[4] = system: UO-31 renal
[5] = system: TK-10 renal
[6] = system: ACHN renal
[7] = system: CAKI-1 renal
[8] = system: A498 renal
[9] = system: CCRF-CEM leukemia
[10] = system: MOLT-4 leukemia
[11] = system: SR leukemia
[12] = system: RPMI-8226 leukemia
[13] = system: OVCAR-8 ovarian
[14] = system: OVCAR-5 ovarian
[15] = system: OVCAR-4 ovarian
[16] = system: SK-OV-3 ovarian
[17] = system: IGROV1 ovarian
[18] = system: OVCAR-3 ovarian
[19] = system: HS 578T breast
[20] = system: NCI/ADR-RES ovarian

Measured: growth

[2H]C([2H])([2H])Oc1ccc(/C=C/C(=O)/C=C(O)/C=C/c2ccc(OC([2H])([2H])[2H])c(OC([2H])([2H])[2H])c2)cc1OC([2H])([2H])[2H]
inactive: [1] 86.3% | [2] 53.1% | [3] 28.3% | [4] 11.4% | [5] 54.4% | [6] 40.2% | [7] 41.3% | [8] 116% | [9] 22.3% | [10] 60.6% | [11] 18.6% | [13] 21.8% | [14] 71.6% | [15] 42.2% | [16] 39% | [17] 52.9% | [18] 37.2% | [19] 51.7% | [20] 41.5%
active: [12] 6.79%

CN1CCN(CCCNC(=O)c2c3c(n4ccccc24)C(=O)c2ncccc2C3=O)CC1
active: [1] 9.41% | [3] -48.5% | [6] 7.62% | [9] -11.5% | [10] -35.1% | [11] -8.6% | [13] -9.12% | [15] -100% | [17] -24.6% | [18] -10.7%
inactive: [2] 24% | [4] 32.2% | [5] 56.7% | [7] 75.4% | [8] 45.8% | [12] 29.4% | [14] 39.4% | [16] 28.6% | [19] 61.2% | [20] 40.9%

C/C=C(/C)C(=O)O[C@@H]1CC(C)(C)CC2C34OC(=O)[C@@]21CC[C@@]3(C)[C@]1(C)CCC2C(C)(C)C(=O)CC[C@]2(C)C1C[C@@H]4O (stereo not given in full)
inactive: [1] 80.3% | [2] 50.1% | [3] 83.7% | [4] 67.8% | [5] 73.2% | [6] 85.9% | [7] 59.6% | [8] 69.3% | [9] 36.3% | [10] 24.2% | [11] 28.5% | [12] 26.2% | [13] 68.6% | [14] 95.3% | [15] 67.1% | [16] 87.8% | [17] 72.6% | [18] 73.7% | [19] 78.3% | [20] 77%

COc1ccc(/C=C/C(=O)c2ccc(-n3cc(CN4CCN(c5cc6c(cc5F)c(=O)c(C(=O)O)cn6C5CC5)CC4)nn3)cc2)cc1
active: [11] -2.25% | [12] -24.4%
inactive: [1] 97% | [2] 96.6% | [3] 32.6% | [4] 54.9% | [5] 104% | [6] 85% | [7] 67.8% | [8] 68.2% | [9] 44% | [10] 64.2% | [13] 67.4% | [14] 92.1% | [15] 88% | [16] 76.9% | [17] 26.6% | [18] 39.3% | [19] 52.8% | [20] 90.7%

CC1OC(C(=O)N2CCN(CCO)CC2)CC1COC1CCCCC1 (stereo not given)
inactive: [1] 107% [50 µM] | [2] 99.8% [50 µM] | [3] 92.1% [50 µM] | [4] 70.4% [50 µM] | [5] 129% [50 µM] | [6] 94.3% [50 µM] | [7] 85.3% [50 µM] | [8] 126% [50 µM] | [9] 106% [50 µM] | [10] 97.1% [50 µM] | [11] 88% [50 µM] | [12] 96.3% [50 µM] | [13] 99.2% [50 µM] | [14] 104% [50 µM] | [15] 104% [50 µM] | [16] 97.9% [50 µM] | [17] 98% [50 µM] | [18] 96.7% [50 µM] | [19] 87.2% [50 µM] | [20] 93% [50 µM]

COc1cccc2cc(N(C)c3ncnc4ccccc34)ccc12
inactive: [1] 30.1% | [2] 43.8% | [3] 20.9% | [4] 25.4% | [5] 51% | [7] 10.8% | [9] 22% | [10] 16.8% | [14] 54.3% | [15] 34.7% | [16] 33.9% | [17] 14.4% | [19] 40.9%
active: [6] 6.07% | [8] -7.44% | [11] 9.25% | [12] -18.3% | [13] 6.23% | [18] 6.13% | [20] 8.39%

Cc1ccc(-c2nnc(SCc3nc(N)nc(Nc4ccccc4F)n3)n2-c2ccccc2)cc1
inactive: [1] 95.4% | [2] 94.2% | [3] 95.6% | [4] 70.4% | [5] 100% | [6] 92% | [7] 85.2% | [8] 55.3% | [9] 90.2% | [10] 70.2% | [11] 92.4% | [12] 83.7% | [13] 88% | [14] 95.9% | [15] 86.7% | [16] 102% | [17] 81.4% | [18] 102% | [19] 87.1% | [20] 98.2%

COc1ccccc1/C=C/C1=C(C)CCC(c2ccccc2OC)C1C (stereo not given)
inactive: [2] 35% | [3] 28% | [5] 41.1% | [6] 13% | [13] 19.7% | [14] 28.9% | [15] 42.7% | [16] 33.4% | [19] 11.1% | [20] 18%
active: [1] -7.95% | [4] 4.1% | [7] 2.23% | [8] -4.12% | [9] -9.01% | [10] 4.37% | [11] -13.2% | [12] -4.33% | [17] -48.7% | [18] -21.6%

COc1ccc(NC(=O)CSc2oc(-c3ccccc3)nc2S(=O)(=O)c2ccc(Cl)cc2)c(OC)c1
inactive: [1] 66.4% | [2] 74.7% | [3] 75.8% | [4] 61.6% | [5] 67.1% | [6] 36.6% | [7] 86.1% | [8] 49.9% | [9] 89.1% | [10] 73% | [11] 65.2% | [12] 49.9% | [13] 34.3% | [14] 107% | [15] 64.6% | [16] 83.2% | [17] 93.5% | [18] 75.3% | [19] 36.2% | [20] 61.7%

CCN(CC)c1ccc(/C=N/NC(=O)c2ccccc2Nc2ccnc(C(F)(F)F)c2)c(O)c1
inactive: [1] 94.1% | [2] 30.5% | [3] 22.2% | [4] 16% | [5] 33.3% | [6] 11.9% | [7] 56.9% | [8] 47.8% | [9] 14.5% | [10] 59.6% | [11] 65.1% | [12] 26.5% | [13] 35.1% | [14] 57.3% | [15] 33.1% | [16] 19.9% | [17] 47.5% | [18] 36.7% | [19] 61.1% | [20] 17.3%

COc1ccc(/C=C\c2cc(OC)c(OC)c(OC)c2)cc1OCC(=O)Nc1nc2ccccc2s1
inactive: [1] 26.7% | [2] 55.8% | [3] 34.9% | [6] 16.9% | [7] 17.6% | [8] 25.1% | [9] 35.3% | [12] 22.5% | [13] 19% | [14] 65% | [15] 49.2% | [16] 30.4% | [19] 11.3% | [20] 12.7%
active: [4] 4.73% | [5] 4.64% | [10] 6.31% | [11] 9.4% | [17] 3.36% | [18] 0.388%

CN(C)CC1C(=O)O[C@H]2[C@H]1CC/C(COC(=O)NCc1ccc(Cn3c(=O)sn(CCCI)c3=O)cc1)=C\CC[C@@]1(C)O[C@@H]21 (stereo not given in full)
active: [4] 1.41% | [5] -63.3% | [6] -48.8% | [7] -63.8% | [9] -10.1% | [10] -1.36% | [11] -28.6% | [12] -29.7% | [13] -68.2% | [15] 6.44% | [17] -81.8% | [18] -96.4%
inactive: [1] 63.3% | [2] 89.7% | [3] 18.9% | [8] 105% | [14] 105% | [16] 99.5% | [19] 82.5% | [20] 98.8%

C#CCOc1ccc(C2=NN(CCCC)C3N=C(Cl)c4ncn(CCCC)c4N23)cc1OCC#C (stereo not given)
inactive: [1] 101% | [2] 85.2% | [3] 91.4% | [4] 62.5% | [5] 97.8% | [6] 87.4% | [7] 74.3% | [8] 73% | [9] 78.2% | [10] 65.3% | [11] 79.1% | [12] 85.2% | [13] 85.9% | [14] 93.6% | [15] 86.2% | [16] 92.3% | [17] 99.2% | [18] 97.2% | [19] 80.6% | [20] 83%

COc1cc2c(c(OC)c1OC)C(=O)CC(c1cccc(C(=O)Nc3ccc(Br)cc3)c1)O2 (stereo not given)
active: [9] 9.34% | [10] -0.848%
inactive: [1] 60.3% | [2] 63.5% | [3] 51.1% | [4] 40.3% | [5] 75.2% | [6] 63.9% | [7] 62% | [8] 40.3% | [11] 22.2% | [12] 14.6% | [13] 47.1% | [14] 89.4% | [15] 45.6% | [16] 76.2% | [17] 67.4% | [18] 65% | [19] 91.4% | [20] 36.1%

C#Cc1ccc(NC(=O)Cc2ccc(/C=C/C(=O)c3nccn3C)cc2)cc1
inactive: [1] 103% | [2] 78.4% | [3] 68% | [4] 58.7% | [5] 94.9% | [6] 96.5% | [7] 47.7% | [8] 105% | [9] 21.4% | [10] 40.8% | [11] 20.8% | [12] 19.2% | [13] 26.2% | [14] 105% | [15] 69.9% | [16] 109% | [17] 52.8% | [18] 12% | [19] 35.7% | [20] 34.5%

Source: PubChem BioAssay (NCI)
